Results filed as inconclusive are left out. Unmarked numbers belong to inactive results. The source made the active and inactive calls. The call rests on the fitted dose curve; in most records, active means well fitted inhibition curve with a large enough effect; inconclusive means small, poorly fitted or top-dose-only effect; inactive means flat fitted curve, though single readings scatter.

Assay [1] relates to CRL-7250. Description: Cytotoxic Profiling of Annotated Libraries Using Quantitative High-Throughput Screening (AID 1296008). Further: potency means the concentration at half of the fitted maximal effect. On max response: on the % scale 0 is the no-effect control and ±100 the full control effect. As to conditions: Five cell lines viability, CellTiter-Glo ATP luminescence, 48-72 h; max response: active compounds read low. The method in brief:
(§1)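 Cells exposed to compounds for 48 or 72 hr at 37 degrees Celsius. Viability read as ATP-coupled luminescence with CellTiter-Glo after 10 min at room temperature.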

Assay [2] concerns HEK293. The description is as above. As to conditions: Five cell lines viability, CellTiter-Glo ATP luminescence, 48-72 h; max response: active compounds read low. Summed up:
as §1
On the technique in general: Cellular ATP, detected with luciferase, serves as a proxy for viable cell number.

Assay [3] deals with HaCat. Described as above. As to conditions: Five cell lines viability, CellTiter-Glo ATP luminescence, 48-72 h; max response: active compounds read low. The method in brief:
as §1

In assay [4] the test system is KB-3-1. Described as above. As to conditions: Five cell lines viability, CellTiter-Glo ATP luminescence, 48-72 h; max response: active compounds read low. Summed up: as §1
In assay [5] the test system is NIH3T3. The assay is described as above. As to conditions: Five cell lines viability, CellTiter-Glo ATP luminescence, 48-72 h; max response: active compounds read low. Summed up:
as §1

Assay [6] deals with HACAT. Put plainly: qHTS assay to identify novel small-molecules to repurpose for Merkel cell carcinoma treatment (AID 1296009). As to conditions: MCC and control cell lines, CellTiter-Glo viability, 72 h; at 44.8 µM (top of the series) unless noted. The method in brief: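 Cells were treated for 72 hr at 37 degree celsius with compounds in 8- or 11-point dose response. Viability was read by CellTiter-Glo luminescence, normalized to no-cell (cytotoxicity) and DMSO controls.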
(qHTS replaces the single test concentration by a dilution series.)
Further: nearly all actives have a fitted effect of over 60% in size.

Regarding `N#Cc1cc(NC(=O)Nc2nnc(-c3ccncc3)s2)ccc1-c1cn[nH]c1`, the max response in assay [1] was -3.75%; in assay [4], 0.642%; in assay [5], -2.38%. Also, the molecule was classed as inactive in assay [2], in assay [3] and in assay [6].
For the molecule `COc1ccnc2[nH]cc(C(=O)C(=O)N3CCN(C(=O)c4ccccc4)C[C@@H]3C)c12`, the max response in assay [1] was -9.05%; in assay [2] it was -2.26%; in assay [3] it was -2.32%; in assay [4], 3.92%; in assay [5], -11.5%.
As for `CC(=O)O[C@H]1C[C@@H]2CC[C@H]3[C@H]4C[C@H]([N+]5(C)CCCCC5)[C@@H](OC(C)=O)[C@@]4(C)CC[C@@H]3[C@@]2(C)C[C@H]1N1CCCCC1`, the max response in assay [1] was -4.19%; in assay [2], 2.19%; in assay [3], -11.8%; in assay [4], 2.79%; in assay [5], 4.95%.
With `Cc1ccc(O)c(C(CCN(C(C)C)C(C)C)c2ccccc2)c1` (stereo unspecified), the call in assay [1], in assay [3], in assay [4], in assay [5] and in assay [6] was inactive. Besides, the max response in assay [2] is -19.9%.
`N#CNC(=NCCCCCCOc1ccc(Cl)cc1)Nc1ccncc1`: the max response in assay [1] was -103%; in assay [2], -111%. The Potency in assay [3] is 20.9 nM (active); in assay [4], 3.7 nM (active); in assay [5], 296 nM (active).
For `Cc1cn([C@@H]2O[C@H](CO)[C@@H](O)[C@H]2F)c(=O)[nH]c1=O`, the max response in assay [1] was -5.97%; in assay [2], -1.3%; in assay [3] it was -13.3%. Also, the molecule was called inactive in assay [4] and in assay [5].
Turning to `CN(C)CC[C@H](c1ccc(Cl)cc1)c1ccccn1`, the molecule was called inactive in assay [1]. Further, the max response in assay [2] was -15.3%; in assay [3], -31.9%; in assay [4] it was -7.57%; in assay [5], -0.393%.
With `C=Cc1c(C)c2cc3nc(cc4[nH]c(cc5nc(cc1[nH]2)C(C)=C5CCC(=O)O)c(CCC(=O)OC)c4C)[C@@]1(C)C3=CC=C(C(=O)OC)[C@H]1C(=O)OC`, the max response in assay [1] was 1.72%; in assay [5], 4.13%. Besides, the Potency in assay [2] is 11800 nM (active). Moreover, the outcome in assay [3], in assay [4] and in assay [6] was inactive.
With `CCCCCCCCCCCCc1ccc(S(=O)(=O)Nc2nncs2)cc1`, the molecule was classed as inactive in assay [1], in assay [2], in assay [4] and in assay [5]. Further, the max response in assay [3] was -11%.
Regarding `CC(=O)N[C@H]1[C@@H]([C@H](O)[C@H](O)CO)OC(C(=O)O)=C[C@@H]1N=C(N)N`, the max response in assay [1] was -3%; in assay [2], 2.95%; in assay [3] it was -9.9%; in assay [5], 3.71%. Further, the outcome in assay [4] was inactive.
As for `CC(=O)O[C@H]1C[C@@H]2CC[C@H]3[C@H]4C[C@H]([N+]5(C)CCCCC5)[C@@H](OC(C)=O)[C@@]4(C)CC[C@@H]3[C@@]2(C)C[C@H]1[N+]1(C)CCCCC1`, the figures for the max response in assay [1], in assay [2] and in assay [5] were 0.398%, 0.173% and -1.21%, respectively. The call in assay [3], in assay [4] and in assay [6] was inactive.
In the case of `C[C@@]12C(=O)OC(=O)[C@@]1(C)C1CCC2O1`, the Potency in assay [1] was 5260 nM (active); in assay [2], 8330 nM (active); in assay [3] it was 26400 nM (active); in assay [4] it was 7430 nM (active); in assay [5] it was 13200 nM (active).
Turning to `CN(C)c1ccc(C(=O)NCCCCCCC(=O)NO)cc1`, the Potency in assay [1] was 2640 nM (active); in assay [2], 1870 nM (active); in assay [3] it was 4690 nM (active); in assay [4] it was 2350 nM (active); in assay [5], 3720 nM (active).
For `COC(=O)[C@@H]1[C@H]2C[C@@H]3c4[nH]c5ccccc5c4CCN3C[C@@H]2CC[C@@H]1O`, the outcome in assay [1], in assay [2], in assay [3] and in assay [6] was inactive. Besides, the max response in assay [4] is 1.87%; in assay [5], -9.61%.
Regarding `CC(C)(O)Cn1c(NC(=O)c2ccc(-c3cn[nH]c3)s2)nc2cc(CN3CCOCC3)ccc21`, the Potency in assay [1] was 1660 nM (active); in assay [2], 526 nM (active); in assay [3] it was 1320 nM (active); in assay [4], 1050 nM (active); in assay [5], 2350 nM (active).
Take `Cc1cc(O)c2c(c1)C(=O)c1cccc(O)c1C2=O`: the call in assay [1] and in assay [2] was inactive. Besides, the max response in assay [3] was -2.05%; in assay [4] it was 4.24%; in assay [5], 4.67%.
With `O=C(O)C(=O)Nc1cccc(C2=NN=N[N]2)c1`, the outcome in assay [1] was inactive. Moreover, the max response is -1.4% in assay [2], -4.6% in assay [3], 7.57% in assay [4] and -1.86% in assay [5].
Regarding `COc1cc([C@@H]2c3cc4c(cc3[C@H](O)[C@H]3COC(=O)[C@@H]23)OCO4)cc(OC)c1OC`, the Potency in assay [1] is 296 nM (active); in assay [2] it was 132 nM (active); in assay [4], 235 nM (active); in assay [5] it was 187 nM (active). Moreover, in assay [3], the max response was 4.88%.
For `O=C1NC(O)CCN1[C@@H]1O[C@H](CO)[C@H](O)[C@H]1O` (stereo partly specified), the max response was -71.1% in assay [1], -3.17% in assay [2], -2.55% in assay [4] and 1.52% in assay [5]. The molecule was called inactive in assay [3] and in assay [6].
For the molecule `CC(C)C[C@H](NC(=O)CNC(=O)c1cc(Cl)ccc1Cl)B1OC(=O)CC(CC(=O)O)(C(=O)O)O1` (stereo partly specified), the Potency in assay [1] is 1320 nM (active); in assay [2] it was 469 nM (active); in assay [3] it was 4180 nM (active); in assay [4], 1050 nM (active); in assay [5] it was 833 nM (active).
As for `CCC[C@H]1C[C@H](C(=O)N[C@@H]([C@@H]2O[C@@H](SC)[C@@H](O)[C@@H](O)[C@@H]2O)[C@H](C)Cl)N(C)C1`, the max response in assay [1] was -6.31%; in assay [2] it was -2.02%; in assay [3], -10.7%; in assay [4] it was 0.31%; in assay [5] it was -6.56%.
